Most compounds without a hit are left out; they make up all but 32% or so of the library.
CYP2C19 activ: increases human CYP2C19 enzyme activity. P33261. recombinant CYP2C19, luciferin-H EGE luminescence; active compounds read high; 0 = fully inhibited enzyme, 1 = untreated enzyme. activation factor at 5 µM. 96,000 tested, under 10 active. AID 1025;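 active = activation factor of at least 2 at 5 µM in the primary screen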
Target sequence (P33261 whole entry, looked up): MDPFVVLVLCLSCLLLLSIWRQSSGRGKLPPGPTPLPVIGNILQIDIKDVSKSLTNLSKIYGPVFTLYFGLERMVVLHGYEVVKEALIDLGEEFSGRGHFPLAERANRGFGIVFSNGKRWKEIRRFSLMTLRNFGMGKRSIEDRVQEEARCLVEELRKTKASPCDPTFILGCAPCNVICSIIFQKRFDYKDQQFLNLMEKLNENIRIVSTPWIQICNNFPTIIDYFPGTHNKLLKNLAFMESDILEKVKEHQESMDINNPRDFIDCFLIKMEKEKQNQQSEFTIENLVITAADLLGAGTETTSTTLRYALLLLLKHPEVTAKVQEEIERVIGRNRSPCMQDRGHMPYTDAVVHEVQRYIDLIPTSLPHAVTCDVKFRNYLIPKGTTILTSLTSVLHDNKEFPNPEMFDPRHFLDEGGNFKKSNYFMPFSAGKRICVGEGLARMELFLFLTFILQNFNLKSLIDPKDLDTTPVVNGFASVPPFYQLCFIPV
CYP2C9 inh: human CYP2C9 inhibition; CYP2C9 Supersomes, luciferin-H conversion, luminescence; 20% of 96,000 active; inhibition, % at 5 µM; P11712;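 active = blocking of liver enzyme CYP2C9 beyond about 50% at 5 µM, limit read from the data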
CYP2C9 act: increases human cytochrome P450 2C9 activity. 1.4% of 96,000 active. AID 1024. recombinant CYP2C9, luciferin-H conversion, luminescence; active compounds read high; factor 1 = untreated enzyme, 0 = blocked. activation factor at 5 µM;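 active = activation factor of 2 or more for CYP2C9 at a 5 µM dose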
PostGolgi ctrl: growth of the yeast control strain, post-Golgi counter-screen | efflux-deficient yeast background strain, growth absorbance A615, 16 h | inhibition, % at 10 µM | 5% of 98,000 active | AID 738
CYP2C19 inh: inhibitors of human CYP2C19; CYP2C19 Supersomes, luciferin-H EGE luminescence, 30 min; inhibition, % at 5 µM; 21% of 96,000 active;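 active = CYP2C19 inhibition above a set limit at 5 µM in the primary screen, cut at about 50% in these data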
PostGolgi yeast: growth inhibition of a yeast mutant, post-Golgi transport screen. post-Golgi transport phenotypic cell assay. inhibition, % at 10 µM. 0.9% of 98,000 active. AID 739;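 also: yeast cells grown in 1536-well plates; yeast grown about 18 h at 30C before absorbance read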
Large screens that a line does not name were inactive. Rule as the data show it, unless noted: active = inhibition above about 30%; inactive = the rest.

CCS(=O)(=O)c1nc(NC(C)=O)n[nH]1	none
Cc1cc(C)c2c(CN3CCN(C/C=C/c4ccccc4)CC3)cc(=O)oc2c1	CYP2C9 inh 69, CYP2C19 inh 51
CCC(C)c1ccc(OCC(=O)Nc2ccc(Cl)cn2)cc1 (configuration not stated)	none
Cn1c2c(c(=O)n(C)c1=O)CN(CC1CCCO1)CN2 (configuration not stated)	none
FC(F)(F)c1nc(-c2ccncc2)ncc1-c1nnnn1-c1ccccc1	CYP2C9 inh 74.3, CYP2C19 inh 100.6
Cc1cccc(-n2ccnc2SCC(=O)Nc2nccs2)c1C	CYP2C19 inh 53
CCn1c(SCC(=O)N2CCOCC2)nc2sc3c(c2c1=O)CCCC3	CYP2C9 inh 66
C=CCCCCCCCCC(=O)NNC1=CC(=O)CC(C)(C)C1	CYP2C9 inh 51.0
CCN(CC)C(=O)c1sc(NC(=O)c2ccc(C)c([N+](=O)[O-])c2)c(C#N)c1C	none
COc1ccccc1OCCC(=O)OCC(=O)Nc1ncc(Cl)cc1Cl	CYP2C19 inh 87
NC(=O)c1sc2nc(N3CCCCC3)c3c(c2c1N)CCCC3	CYP2C9 inh 68, PostGolgi ctrl 44
Cc1ccc(N/C=C(/C#N)c2ccsc2)cc1C	PostGolgi ctrl 38.9
c1ccc(CCSc2nccn2-c2ccccc2)cc1	CYP2C9 inh 54.1, CYP2C19 inh 60.7
CCOC(=O)c1cccc(NC(=O)C2CCCN(S(=O)(=O)c3c(C)n[nH]c3C)C2)c1 (configuration not stated)	CYP2C9 inh 87.8, CYP2C19 inh 66.1
Oc1ccc(N2CCN(C(c3cccs3)c3nnnn3CCc3ccccc3)CC2)cc1 (configuration not stated)	PostGolgi ctrl 35.4
CCn1c(SCC(=O)N2CCOCC2)nnc1-c1cccs1	none
CN(C)S(=O)(=O)c1cccc(NC(=O)Cn2cnc3ccccc3c2=O)c1	CYP2C9 inh 83.6
COc1cccc(CNc2ncnc3cc(OC)c(OC)cc23)c1	none
COc1ccc(CC(=O)OCn2nnc3ccccc3c2=O)cc1	none (no result: CYP2C19 activ, CYP2C9 inh, CYP2C9 act, CYP2C19 inh)
COc1ccc(CCNC(=O)COC(=O)c2ccc(Br)o2)cc1OC	CYP2C9 inh 80, CYP2C19 inh 71
CCOC(=O)C1CSc2[nH]c(=O)sc2C1c1ccccc1 (configuration not stated)	CYP2C9 inh 62, CYP2C19 inh 81
CCOc1ccc(-c2nc(CSCC(=O)NCCN3CCOCC3)c(C)o2)cc1	none
Cc1ccc2[nH]c3c(N4CCN(Cc5ccccc5)CC4)ncnc3c2c1	CYP2C9 inh 94.8, CYP2C19 inh 77.5
Cc1cc(C)cc(Nc2ncc3c(n2)CC(c2ccco2)CC3=O)c1 (configuration not stated)	CYP2C9 inh 58
CC(=O)N1C(Nc2ccc(Cl)cc2)CCN1c1ccccc1 (configuration not stated)	none
COc1cccc(NC2=NC3(CCCCC3)N=C(N)N2)c1	none
C=CCOc1ccccc1CN1CCSCC1	CYP2C19 inh 71.1
CC1CCC(Nc2nnnn2-c2ccccc2)CC1 (configuration not stated)	none
COc1cc(C(=S)N2CCCC2)cc(OC)c1O	CYP2C19 inh 60.7
Cc1noc(C)c1COc1ccc(C(=O)OCC(=O)N2CC3(C)CC2CC(C)(C)C3)cc1 (configuration not stated)	CYP2C9 inh 53, CYP2C19 inh 64
COc1ccccc1C(=O)Nc1nnc(-c2ccc3c(c2)CCCC3)o1	CYP2C9 act 2.1, CYP2C19 inh 75.1
COc1ccc(OCCNC(=S)Nc2cccc3ccccc23)cc1	none
COc1ccc2c(c1)[nH]c1c(=O)n(CCN(C)C)cnc12	none
O=S(=O)(c1ccccc1)c1nc(-c2ccccc2)oc1N1CCCCC1	none
Cn1c(NC(=O)CCc2ccccc2)cc(=O)n(C)c1=O	PostGolgi ctrl 35.9
CC1CCCCC1NC(=O)CN1CCC(O)(c2ccc(F)cc2)CC1 (configuration not stated)	none
CC(C)C(c1nnnn1Cc1ccccc1)N1CCc2ccccc2C1 (configuration not stated)	CYP2C9 inh 53.1
N#Cc1ccc(C(c2nnnn2Cc2ccccc2)N2CCCC2)cc1 (configuration not stated)	none
Cn1c(Cc2ccccc2)nnc1SCC(=O)Nc1ccc2c(c1)OCO2	CYP2C9 inh 55, CYP2C19 inh 87
O=C(CSc1ncc(-c2ccc(F)cc2)[nH]1)N1CCCCC1	CYP2C19 inh 84
COc1ccc(C(=O)c2ccc(N3CCN(C(=O)c4ccc(F)cc4)CC3)c(F)c2)cc1Br	CYP2C19 inh 65.9
COc1ccc(OCC(=O)N2CCN(C(=O)Cc3ccccc3)CC2)cc1	none
COc1ccc2cc(CN(CCCN3CCOCC3)Cc3nnnn3C3CCCC3)c(=O)[nH]c2c1	none
Cc1ccc(COn2c(-c3ccc(Cl)cc3Cl)nc3ncccc32)cc1	PostGolgi ctrl 63.5, CYP2C19 inh 82.8
CCOc1ccc(-n2c(COc3ccccc3)nnc2SCC(N)=O)cc1	CYP2C19 inh 76
COc1cc(C(c2sc3nc(C)nn3c2O)N2CCN(c3ccccc3)CC2)cc(OC)c1OC (configuration not stated)	none (no result: CYP2C19 activ, CYP2C9 inh, CYP2C9 act, CYP2C19 inh)
Cc1ccc(NC(=O)CNc2ccc(OC(C)C)cc2)cc1	CYP2C9 inh 70.2
Cc1cc(NC(=O)COC(=O)CCC(=O)c2ccc(F)cc2)no1	none
CCOC(=O)c1c(NC(=O)CSc2n[nH]c(N)n2)sc(CC)c1C	CYP2C9 inh 76
Cc1ccc(N2CCN(CC(=O)Nc3c(C(=O)C4CC4)oc4ccccc34)CC2)cc1	none
COc1ccc2nc(SCC(=O)Nc3ccc(S(=O)(=O)Nc4nccc(C)n4)cc3)[nH]c2c1	none
O=C(CSCCO)N1CCc2ccccc21	none
COC(=O)Nc1ccc(NC(C)=O)cc1	none
O=C(COC(=O)C1CC1)NCc1ccccc1Cl	CYP2C19 inh 69.5
CCOc1ccc(OCC)c(-c2c(=O)n(OCc3ccccc3Br)c3ccccc3[n+]2[O-])c1	CYP2C19 inh 74
Cc1cc(C)nc(NS(=O)(=O)c2ccc(NC(=O)c3ccc(S(=O)(=O)N4CCOCC4)cc3)cc2)n1	none
O=C(Nc1ccc2c(c1)OCCO2)c1ccc(Cl)c(S(=O)(=O)N2CCOCC2)c1	CYP2C19 inh 63
CC1CC(OCC(O)CN2CCN(Cc3ccccc3)CC2)CC(C)(C)C1 (configuration not stated)	PostGolgi ctrl 31.7, PostGolgi yeast 83.3 (no result: CYP2C19 activ, CYP2C9 inh, CYP2C9 act, CYP2C19 inh)
